In PubChem BioAssay AID624110 (Broad Institute, 2012):
Unmarked numbers belong to inactive results.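 How the source made its calls: active means signal falls with dose and the fitted half-maximal concentration is at most twice the highest valid tested dose; inconclusive means flat fit with a moderate signal drop, or unreliable fit; inactive means opposite effect, flat near zero, or potency past limit.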

target: PglD acetyltransferase (Campylobacter jejuni) (UniProt O86157); experiment: inhibition of C. jejuni PglD N-acetyltransferase – biochemical, DTNB absorbance, Campylobacter jejuni, cherry-picked samples, dose response (AID 624110); conditions: purified C. jejuni PglD, DTNB absorbance 412 nm; series mostly up to 19.5 µM; normalized activity % vs neutral control (lower = more inhibition): at the top concentration
Sequence (O86157 1-203): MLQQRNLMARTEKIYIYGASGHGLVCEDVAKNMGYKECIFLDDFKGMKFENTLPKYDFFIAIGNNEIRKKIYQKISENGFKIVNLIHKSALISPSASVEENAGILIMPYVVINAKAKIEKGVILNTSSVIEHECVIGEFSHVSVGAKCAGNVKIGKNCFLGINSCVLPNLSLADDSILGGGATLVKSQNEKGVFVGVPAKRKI

Structure (SMILES)	normalized activity % vs neutral control (lower = more inhibition)
CO[C@H]1CN(C)C(=O)c2cc(NC(C)=O)ccc2OC[C@@H](C)NC[C@@H]1C	6.89%
Cc1noc(C)c1NC(=O)Nc1cccc2c1O[C@H](CN(C)C(=O)Nc1cccc3ccccc13)[C@@H](C)CN([C@H](C)CO)C2=O	7.55%
CCC(=O)Nc1ccc2c(c1)OC[C@@H](C)N(Cc1ccccn1)C[C@@H](C)[C@H](OC)CN(C)C2=O	0.696%
O=C(C[C@@H]1CC[C@H]2[C@@H](COC[C@H](O)CN2C(=O)Nc2cccc(F)c2)O1)NCc1ccccc1F	4.47%
C/C=C/c1cnc2c(c1)C(=O)N([C@@H](C)CO)C[C@H](C)[C@@H](CN(C)C(=O)c1cccnc1)O2	8.94%
CC(=O)N[C@H]1CC[C@H](CC(=O)NCc2ccc(Cl)cc2)O[C@H]1CO	-3.66%
C[C@@H]1CN([C@@H](C)CO)C(=O)c2cc(NC(=O)Nc3ccc(F)cc3)ccc2O[C@@H]1CN(C)CC1CCCCC1	6.19% [at 21 µM]
C[C@H]1CN([C@@H](C)CO)C(=O)c2cccc(NC(=O)Nc3ccccc3)c2O[C@H]1CN(C)C	1.83% [at 21 µM]
CC=Cc1ccc2n(c1=O)C[C@@H]1[C@@H](CO)[C@H](C(=O)NCCOC)[C@H]2N1Cc1nccs1 (mixture of isomers)	-3.74%
O=C(C[C@@H]1C[C@@H]2c3cc(NC(=O)NC4CCCCC4)ccc3O[C@@H]2[C@@H](CO)O1)NCc1cccnc1	6.3%
O=C(C[C@@H]1CC[C@@H]2[C@H](COC[C@@H](O)CN2Cc2ccc(F)cc2)O1)N1CCc2ccccc2C1	3.26%
CO[C@@H]1CN(C)C(=O)c2ccc(NS(C)(=O)=O)cc2OC[C@@H](C)N(C(=O)C2CCOCC2)C[C@H]1C	-0.403%
O=C(N[C@H]1C=C[C@@H](CC(=O)N2CCCCC2)O[C@H]1CO)c1ccc2c(c1)OCO2	5.79%
COCC#Cc1cnc2c(c1)C(=O)N([C@@H](C)CO)C[C@H](C)[C@@H](CN(C)C(=O)C1CCC1)O2	6.81% [at 21 µM]
CC(C)NC(=O)N(C)C[C@@H]1Oc2ccc(NC(=O)Cc3cn(C)c4ccccc34)cc2C(=O)N([C@H](C)CO)C[C@H]1C	-2.89%
COc1ccc(C#Cc2cnc3c(c2)C(=O)N([C@@H](C)CO)C[C@H](C)[C@H](CN(C)CC2CCCC2)O3)cc1	1.65%
